From publication PMC7819943, “Rice protein-binding microarrays: a tool to detect cis-acting elements near promoter regions in rice”
In all, about 68,000 sequences were measured (“fluorescence intensity (a.u.)”: median about 9,100, highest 2% from about 16,000 on). The list comes from a sample in which the highest values are over-represented; it also holds similar and randomly drawn sequences.

Biological target: OsWRKY34 (Oryza sativa, UniProt Q0JBA9 1-250)
Experiment: protein-binding microarray (RPBM); PBS, 2% BSA, 51.3 ng/ul salmon testes DNA, 50 uM zinc acetate, 200 nM TF, 25 C, 1 h; high values mean tight binding
Conditions: protein: recombinant; tags: N-terminal polyhistidine and DsRed monomer fusion (pET32a); label: CyDye5-dUTP incorporated in the synthesized complementary strand; 3' TTTTT single-stranded linker to array surface; dsDNA, one strand shown
Summary of the method: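 The binding signal is fluorescence intensity per array feature (arbitrary units). Readings came from an Axon 4000B scanner after a washed, 2% BSA-blocked, double-stranded custom Agilent array had been incubated for 1 h at 25 °C with 200 nM protein and 50 µM zinc acetate. The protein was a Ni–NTA-purified transcription factor fused N-terminally to polyhistidine and DsRed, expressed in E. coli BL21-CodonPlus.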

Sequence of OsWRKY34 (Q0JBA9 entry or part of it): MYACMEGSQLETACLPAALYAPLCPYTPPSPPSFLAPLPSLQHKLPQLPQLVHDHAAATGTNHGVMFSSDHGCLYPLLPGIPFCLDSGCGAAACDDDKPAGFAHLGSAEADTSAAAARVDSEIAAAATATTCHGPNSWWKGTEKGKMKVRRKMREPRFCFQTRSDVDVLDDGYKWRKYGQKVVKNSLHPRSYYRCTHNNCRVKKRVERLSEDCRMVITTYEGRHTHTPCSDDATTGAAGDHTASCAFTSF

Sequence | binding signal
ATCTGGGTTCTTTTTTTTTCTTTTTTTGCCGGGTTTTTTTCGGAGTCACCTAGTGCAG | 14800 fluorescence intensity (a.u.)
GGTTTTTTCGGTTTTCGGTTGTCAGTTCGGTTTCTGTTTTCGGAGTCACCTAGTGCAG | 15400 fluorescence intensity (a.u.)
TTTGGGGTTCAGCGGGCATTTGTTTTGATTGTTTCTTATTCGGAGTCACCTAGTGCAG | 23400 fluorescence intensity (a.u.)
GGCAACCACCTCAATTATTATTCCATTCCCTACCACCACTCGGAGTCACCTAGTGCAG | 9980 fluorescence intensity (a.u.)
TCCGTAAATCCAACATGGCACTATTACCGCCGGCTTAAATCGGAGTCACCTAGTGCAG | 56000 fluorescence intensity (a.u.)
AGATGTTTTGACTTTAGTCAAAGTCAAACTGCTTTAAGTTCGGAGTCACCTAGTGCAG | 11800 fluorescence intensity (a.u.)
CGTTCATTCCGCATCCAATGGCAGCACTGGTTCCTAGCTTCGGAGTCACCTAGTGCAG | 8110 fluorescence intensity (a.u.)
TTCTCCCTTTATTTTTGTTTATATAATTTCCAGATCAAAGCGGAGTCACCTAGTGCAG | 8890 fluorescence intensity (a.u.)
AACTTTCTCCCACCGGCCACCGCGCGTCTCTTGCCACGACCGGAGTCACCTAGTGCAG | 12200 fluorescence intensity (a.u.)
GCCACTCCTGACGTCAGCGTTGACTCGGTCAAACCCATCGCGGAGTCACCTAGTGCAG | 19300 fluorescence intensity (a.u.)
CGTTTCAAAATGTTTGACACCGTTGACTTTTTAGTACATGCGGAGTCACCTAGTGCAG | 35900 fluorescence intensity (a.u.)
AATTCAACGCACGTCTCTTGTCCTGCACTTCTGCTATGCCCGGAGTCACCTAGTGCAG | 11000 fluorescence intensity (a.u.)
GTACATACCCGTATTATTTATCTGTCGCTATGTAGGATTTCGGAGTCACCTAGTGCAG | 10500 fluorescence intensity (a.u.)
TATTTGATCCCGTTTTTTAAAATCGAGCTTACCGTTTGACCGGAGTCACCTAGTGCAG | 10500 fluorescence intensity (a.u.)
ATAGTTTGTTGTTTCCCAGACATAATTTTTACTAGCTTATCGGAGTCACCTAGTGCAG | 9630 fluorescence intensity (a.u.)
CGTCGGTAGGGAGGAGGAGGAGGAGGAGGTGGTGGTGGTGCGGAGTCACCTAGTGCAG | 12000 fluorescence intensity (a.u.)
ACTTTTTAAAACATGTTTGACCGTTCATCTTATTCAAAAACGGAGTCACCTAGTGCAG | 8410 fluorescence intensity (a.u.)
TTTATTATTAGTCTAAGTTTAATACTTCTTATTAGTGTCACGGAGTCACCTAGTGCAG | 8180 fluorescence intensity (a.u.)
CATGCGGGGCGCGGGCGGCGGTGCAGGGCGGGGTGCGGCCCGGAGTCACCTAGTGCAG | 8730 fluorescence intensity (a.u.)
GCCTTTTCTTGACTCGGTGGTGGGAGGGGAATTTTCGTGACGGAGTCACCTAGTGCAG | 27000 fluorescence intensity (a.u.)
GTTACATTCTTGTTCAGTCCTCACTACTCATCCCTACAATCGGAGTCACCTAGTGCAG | 11500 fluorescence intensity (a.u.)
CCACCAATCCACCACCGCCACGCCACTTCACCCTTGTTTTCGGAGTCACCTAGTGCAG | 9810 fluorescence intensity (a.u.)

Sequence | binding signal
TGTTGGTGGTGAGGTGTGAGGTGAGGTGGGGTGGTGTGGCCGGAGTCACCTAGTGCAG | 10100 fluorescence intensity (a.u.)
GCCAAACGCGCCAGATCCGCGCCTCCTCCACTCACACGCGCGGAGTCACCTAGTGCAG | 8910 fluorescence intensity (a.u.)
CTTTAATAGTATAGCCAACTACTACCTCGGAATCACCTATCGGAGTCACCTAGTGCAG | 20300 fluorescence intensity (a.u.)
TTTTCAGTAGATAACATCGTTGACTTTTCAACGAATATTTCGGAGTCACCTAGTGCAG | 14400 fluorescence intensity (a.u.)
TTGAGAGCTGGAGGCGCAGGCTGGGATCGGCGGAGCCATGCGGAGTCACCTAGTGCAG | 63200 fluorescence intensity (a.u.)
TCCAATCTGTGCTGCCTTTATATTAGTTCCACCAAGAAGACGGAGTCACCTAGTGCAG | 9380 fluorescence intensity (a.u.)
CGCTCACTCGTCTCCTCTCGGTTTCTTTCTCTCTCTCTCTCGGAGTCACCTAGTGCAG | 8160 fluorescence intensity (a.u.)
TCGGTACTCTTGCTGAAGCAATCCTTTCTTCCTTGCCTAACGGAGTCACCTAGTGCAG | 9140 fluorescence intensity (a.u.)
GTGGCGGCGGGTGGGGCCCATCTCATGGCTGCTGCCTCTGCGGAGTCACCTAGTGCAG | 10800 fluorescence intensity (a.u.)
AAATATTTGACCGTTCGTTTATTATTTTTATTTTTTTTACCGGAGTCACCTAGTGCAG | 12200 fluorescence intensity (a.u.)
GCTGTTGACTTTTTCTCACGTGATTGACCTTTCGTCTTATCGGAGTCACCTAGTGCAG | 28400 fluorescence intensity (a.u.)
GGTTTGCCGTCGTCGGCGTCGGCCGCTGCCTCGCGCGCGCCGGAGTCACCTAGTGCAG | 9230 fluorescence intensity (a.u.)
ATATTTGACGCCGTTGACTTTTTTAAACATATTTAACTGTCGGAGTCACCTAGTGCAG | 14600 fluorescence intensity (a.u.)
GGGTTGATTTTGCTTCCTGCATCCCAGCGACATCGCCCAACGGAGTCACCTAGTGCAG | 11500 fluorescence intensity (a.u.)
GTGGAGCTATACCTTCTACTCTCAGCAATTGTCCTTTAGACGGAGTCACCTAGTGCAG | 9460 fluorescence intensity (a.u.)
GTTCAGTCACTCGCACGCTCGCTCGATCACCCGGCCGCCGCGGAGTCACCTAGTGCAG | 10200 fluorescence intensity (a.u.)
ATTTTCCTTGTTTTGATGTTTTCTGGTTGGGGAAGGGTTACGGAGTCACCTAGTGCAG | 24600 fluorescence intensity (a.u.)
CTTCGATTGGTTTGTTGGTTTGACTGGAATTCGGATGGATCGGAGTCACCTAGTGCAG | 10100 fluorescence intensity (a.u.)
GCACTTATCGTTTATTTTCTTATAATTTATTTTATCATTGCGGAGTCACCTAGTGCAG | 8830 fluorescence intensity (a.u.)
TATTACTTCCTTCGTTTCAAAATGTTTGATACCGTTGACTCGGAGTCACCTAGTGCAG | 12000 fluorescence intensity (a.u.)
CAGATTGTTTTCCATGATTCTTAGCCTCTCTGATGTTTGACGGAGTCACCTAGTGCAG | 9640 fluorescence intensity (a.u.)
